Bioassay records: PubChem, Broad Institute
aSyn 5UTR act: Activators via SNCA 5'UTR binding, MLPCN. activity score, % (tested at 7.5 µM), hits read low. AID 1814. alpha-synuclein 5'UTR reporter, activators screen. 300,000 tested, 7.1% active; in the data active = activity score below about -60%
* = called active by the depositor. These entries were drawn from the full list.

SMILES	aSyn 5UTR act
Cc1ccc2nc(-c3ccc(N)cc3)sc2c1	90.0
O=C(N/N=C/c1ccc(Br)s1)c1ccc([N+](=O)[O-])cc1	84.4
CCOC(=O)c1[nH]c2ccccc2c1NC(=S)Nc1ccccc1	-69.5*
O=C(Cn1cnc2ccccc2c1=O)Nc1ccc2c(c1)OCCO2	-110.1*
Cc1cc(C)c2c(=O)n(-c3ccccc3)[nH]c2n1	-72.5*
CCOC(=O)C(C)/C(C)=N/NC(=O)c1cc2ccccc2cc1O (stereo not drawn)	61.6
COc1ccc(NC(=O)Nc2cnccn2)cc1	-80.1*
O=C(/C=C/c1cccc([N+](=O)[O-])c1)c1cccs1	-77.4*
COc1ccc(CNc2nc3ccccc3n2C)c(O)c1	-133.5*
COCc1c(C(=O)Nc2ccc(Cl)cc2F)oc2ccccc12	-116.3*
Cc1[nH]nc(SCC(=O)N2CCCCC2)c1[N+](=O)[O-]	-91.5*
O=C(Cn1nnc(-c2ccccc2Cl)n1)N1CCCCC1	-98.1*
CCN(CC)c1ccc(NC(=S)Nc2ccc(F)cc2)cc1	-91.2*
Cc1cc(/C=C2\SC(=S)NC2=O)c(C)n1-c1ccccc1	-163.3*
O=[N+]([O-])c1cccc(/C=N/N2CCN(Cc3ccccc3)CC2)c1	-114.6*
Fc1ccc(NC(=S)N2N=CCC2c2ccccc2)cc1 (stereo not drawn)	-100.7*
COc1ccc(-c2nnc(SC(C)C(=O)Nc3cccc(Cl)c3)o2)cc1 (stereo not drawn)	-160.4*
CCOC(=O)c1sc(NC(=O)CNCc2ccccn2)c(C(=O)OCC)c1C	60.3
CCCc1ccc2oc(C(=O)NCc3nnc(C)o3)c(C)c2c1	-127.9*
Cc1ccc(C)c(NC(=S)c2ccccn2)c1	-113.7*
CN(C(=O)c1cccc(COc2ccc(Cl)cc2Cl)c1)c1ccccc1	-120.0*
O=C(NCc1cccnc1)/C(=C\c1ccc(-c2ccc(Cl)c(Cl)c2)o1)S(=O)(=O)c1ccccc1	-331.6*
CCC(C)OC(=O)c1[nH]c2c(c1C)C(=O)CC(c1ccc(N(C)C)cc1)C2 (stereo not drawn)	-91.9*
Cc1nc(NC(=O)c2ccc(Cl)cc2)nc2cc3c(cc12)OCO3	-84.1*
Nn1c(SCc2cccc(F)c2)nnc1-c1cccnc1	-70.8*
SMILES	aSyn 5UTR act
Cc1cc(NC(=O)CC#N)n(-c2nc3ccccc3[nH]2)n1	-70.8*
NC(=O)CSc1nc(C2CC2)nc2sc3c(c12)CCCC3	-108.8*
Cc1[nH]n(-c2ccccc2)c(=O)c1N=Nc1cccc([N+](=O)[O-])c1	-70.8*
COC(=O)c1c(C)oc2ccc(N(C(=O)c3ccncc3)S(=O)(=O)c3ccc(C)cc3)cc12	109.8
COc1cccc2oc3ccc(C#Cc4ccccn4)cc3c(=O)c12	-71.0*
CCC(=O)NC(/C=C/c1ccccc1)c1cc([N+](=O)[O-])c2cccnc2c1O (stereo not drawn)	-94.4*
O=C(Oc1c(CN2CCOCC2)cc(Cl)c2cccnc12)c1cccs1	107.7
Cc1ccc(S(=O)(=O)CCC(=O)N(CCN2CCOCC2)c2nc3ccccc3s2)cc1	-75.3*
CCOc1ccc2nc(SCC3CC3(Cl)Cl)[nH]c2c1 (stereo not drawn)	-152.8*
CCC(CC)c1nnc(NC(=O)c2ccc3ccccc3n2)s1	-85.7*
CCCCCCCCCCOC(=O)Cn1c(COc2cccc(C)c2)[n+](C)c2ccccc21	64.8
CCc1ccc(NC(=O)c2cc(C(C)C)on2)cc1	-102.5*
O=C(Nc1ccc(-c2nc3ccccc3s2)c(O)c1)C1=COCCO1	-79.8*
COc1cc(CNC(=O)C2CC2)ccc1OCc1ccccc1	-96.8*
Cc1cc(C(=O)Nc2sc(C)c(C)c2C#N)no1	-170.4*
CCOC(=O)C1CCCN(C(=O)CCC(=O)Nc2ccc3nc(N4CCOCC4)cc(C)c3c2)C1 (stereo not drawn)	-62.7*
Cc1cccn2c1nc(=S)n2C(=O)c1ccco1	-264.5*
O=C(N/N=C/c1ccc(Cl)cc1)C1CC12CCC2 (stereo not drawn)	-109.8*
N/C(=N\OC(=O)c1ccccc1F)c1ccc([N+](=O)[O-])cc1	-151.4*
COc1cc(O)oc1C=Nc1ccc(C(=O)O)cc1	-90.8*
O=C(CSc1nnc2ccccn12)Nc1ccc2c(c1)OCCO2	-121.8*
COc1ccc(C2CC(c3ccc(OC)c(OC)c3)=NN2S(C)(=O)=O)cc1 (stereo not drawn)	-169.5*
NC(=NCc1ccco1)NC(=O)c1ccc(Cl)cc1	-127.7*
Oc1ccc(-c2csc(Nc3ccccn3)n2)cc1	-163.2*
O=C(Nc1ccc2cn[nH]c2c1)c1ccccc1F	-224.3*
SMILES	aSyn 5UTR act
CN1CCc2c(sc(NC(=O)c3ccc([N+](=O)[O-])o3)c2C(N)=O)C1	85.5
CC(C)Oc1ccc(C(=O)Nc2ccc([N+](=O)[O-])cc2)cc1	-211.5*
CCC(CC)C(=O)Nc1cccc(C(=O)Nc2ccc3c(c2)OCO3)c1	-120.7*
CC1=NN(c2ccccc2)C(=O)C1N=Nc1cccc(O)c1 (stereo not drawn)	-137.6*
CC(C)(C)c1ccc(CSc2nc(N)cc(=O)[nH]2)cc1	-79.3*
S=c1[nH]c(-c2ccccc2)cn1/N=C/c1ccc(Br)cc1	-81.4*
O=C(CSc1nnc(-c2ccccc2O)o1)N1CCOCC1	-69.4*
CCOc1ccc(OCc2cccc(C(=O)N/N=C/c3cccnc3)c2)cc1	87.0
N/C(=N\c1nc2ccccc2o1)NC(=O)c1ccc(Cl)cc1	-86.9*
Cc1cc(C)n(C(N)=NC(=O)c2ccc([N+](=O)[O-])cc2)n1	-153.7*
COc1ccc(NC(=S)Nc2cc(C)ccn2)c(OC)c1	-243.3*
Cc1nc2cc(NCc3nc4ccccc4n3Cc3ccccc3)ccc2n1C	-96.3*
COc1ccc(/C=C/C(=O)NC(=S)N2CCOCC2)cc1	-83.7*
Cc1cc(C(=O)COC(=O)c2cc(Cl)ccc2N)c(C)n1Cc1ccco1	-157.0*
COC(c1ccccc1)c1nnc(CCC(=O)N(C)C(C2CC2)C2CC2)o1 (stereo not drawn)	-146.6*
CSc1ccc(-c2nnn(Cc3ccc(C)cc3)n2)cc1	-167.6*
O=C(Nc1ccccc1)N1CC=C(c2ccc(F)cc2)CC1	-167.3*
CC(=O)n1nc(-c2ccccc2)nc1NCc1ccc(N(C)C)cc1	-131.5*
COC(=O)c1sccc1NC(=O)/C=C/c1ccc(Cl)cc1	-197.4*
CCCNC(=O)c1ccc2c(=O)c(O)c(-c3cccc(Br)c3)[nH]c2c1	83.7
Brc1ccc(C2=CC(c3cccs3)n3ncnc3N2)cc1 (stereo not drawn)	-106.7*
CN(C)/C=N/c1ncc(C(=O)c2ccc(Cl)cc2)s1	-72.4*
Cn1c2ccccc2c(=O)c2cc(C#Cc3ccsc3)ccc21	-187.3*
CN(C)S(=O)(=O)N1CCC(Oc2ccc(C(=O)NC3Cc4ccccc4C3)cc2)CC1	-65.2*
Cc1[nH]n(-c2cccc(Cl)c2)c(=O)c1C=NCc1ccco1	-133.9*
SMILES	aSyn 5UTR act
O=C(CN1CCCC1)Nc1ccc(NC(=O)Nc2ccccc2Cl)cc1	-126.4*
COc1ccc2[nH]c3c(NCCCOC(C)C)ncnc3c2c1	-138.5*
CCc1cc(C(=O)NNC(=S)NC2CCCCC2)cs1	-87.2*
C=CCNC(=O)C1CC(=O)N(c2ccc(OCc3ccccc3Cl)cc2)C1 (stereo not drawn)	-110.7*
CC1(C)Cc2c(c(N3CCOCC3)nc3sc(C(=O)Nc4ccccc4)c(N)c23)CO1	-73.8*
COc1cccc(Nc2nc(-c3ccc(O)cc3)cs2)c1	-191.1*
CC1Cc2nc(SCC(=O)Nc3ccc4c(c3)OCO4)n(Cc3ccccc3)c(=O)c2S1 (stereo not drawn)	-94.5*
Cn1cccc1-c1nc2ccc(NC(=O)c3ccccc3)cc2[nH]1	-124.5*
CN(C)c1ccc(C(=O)NC2CCCc3ccccc32)cc1 (stereo not drawn)	-71.3*
COc1ccc(C=Nc2cccc3c(=O)[nH][nH]c(=O)c23)c2ccccc12	-67.4*
COc1ccccc1OCCNC(=O)c1ccc(Br)cc1	-106.2*
COc1ccc(CNC(=O)c2ccc(N3CCCC3=O)cc2)cc1	-71.0*
CCOC(=O)c1sc(NC(=O)CSc2nccn2C)nc1C	-111.9*
Cc1ccc(C(=O)Oc2ccc(/C=C3\C(=N)N4N=C(N5CCOCC5)SC4=NC3=O)cc2)cc1	-61.9*
COc1ccc(C(=O)C(OC(=O)c2ccccc2Cl)c2ccccc2)cc1 (stereo not drawn)	-104.0*
Oc1ccc(-c2cccc(-c3ccc(O)cc3)n2)cc1	-67.9*
C=CCn1c(SCC(=O)Nc2ccc(-c3nc4ccc(C)cc4s3)cc2)nnc1-c1ccncc1	-98.9*
